Screens deposited in PubChem BioAssay by National Center for Advancing Translational Sciences (NCATS).
S16 viability: Cell viability qHTS assay in S16 Pmp22-F2sN cells | S16 Pmp22-F2sN Schwann cells viability, CellTiter-Glo, 24 h | 43,000 tested, 0.48% active | Potency, µM (titrated, usually from 57.5 µM), hits mostly cytotoxic; further: nearly all actives have a fitted effect of over 65% in size
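S16 Pmp22-F2sN Schwann cells (500-1,000/well) in phenol-red-free DMEM with 10% FBS received 23 nL compound by pin tool for 24 h at 37 °C. Viability was then read as CellTiter-Glo luminescence after 15 min at room temperature.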
mTORC1 inh: Acumen qHTS Assay for Inhibitors of the mTORC1 Signaling Pathway in MEF (Tsc2-/-, p53-/-) Cells: Sytravon; Tsc2-/- p53-/- MEF, phospho-rpS6 immunofluorescence/PI, 24 h; Potency, µM (top dose mostly 38.3 µM), actives largely listed as inhibitors; 44,000 tested, 0.78% active; further: nearly all actives have a fitted effect of over 50% in size
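Compounds act on Tsc2-/-, p53-/- fibroblasts carrying an empty vector for 24 h before fixation and dual staining for phospho-S6 and DNA (propidium iodide). Values are percentages of cells above a rapamycin-defined pS6/PI threshold.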
SKOV3 invasion: Primary qHTS assay for Inhibitors of ovarian cancer metastasis using an organotypic tumor microenvironment (TME) model | SKOV3ip1-GFP adhesion/invasion on 3D omental model, fluorescence | Potency, µM (titrated, usually from 45.8 µM), usual class: inhibitors | 46,000 tested, 0.1% active | AID 1963576, 2024; further: nearly all actives have a fitted effect of over 65% in size
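Adhesion/invasion was scored as fixed GFP-labeled SKOV3ip1 cell counts (488/509 nm), normalized to DMSO and tomatine controls. Cancer cells in serum-free medium, with four compound doses (0.36-46 umol/L), sat 2 hr at RT then 16 hr at 37 C on a 48 hr fibroblast/mesothelial/ECM culture.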
PMP22 txn: Cell-based coincidence reporter assay to measure PMP22 gene transcription in S16 Pmp22-F2sN cells - Primary screen | S16 Pmp22-F2sN Schwann cells (luciferase reporters placed in the Pmp22 gene), FLuc/NLuc coincidence luminescence, 24 h | Potency, µM (titrated, usually from 57.5 µM), most hits filed as inhibitors | 43,000 tested, 2% active | AID 1508649, 2021; active means clear falling dose curves in both reporters; inconclusive means both reporters move, but less clearly or upward; inactive means either reporter flat; the % is the NLuc reporter signal
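Reporter cells (S16 Pmp22-F2sN, 500–1,000 per well) exposed to compounds for 24 h, 37C, 5% CO2; lysis with FLuc read after 10 min, then Stop&Glo and NLuc read after 10 min.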
p53null 32C tox: qHTS Screen for Compounds that Selectively Target Cancer Cells with p53 Mutations: Cytotoxicity of p53 Null Cells at the Permissive Temperature. H1299-neo p53 null cells, ATP luminescence, 24 h, 32C. 55,000 tested, 0.62% active. AID 903, 2007. Potency, µM (highest dose often 46.1 µM), usual class: cytotoxic; further: nearly all actives have a fitted effect of over 55% in size
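H1299-neo (p53-null) cells, 600/well, were pre-incubated overnight at 37C, then exposed to compounds at up to 46 uM for 24 hr at 32C. Viability was measured as ATP content by luminescence, and AC50 values came from Hill fits.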
p53null 39C tox: qHTS Screen for Compounds that Selectively Target Cancer Cells with p53 Mutations: Cytotoxicity of p53 Null Cells at the Nonpermissive Temperature. AID 904, 2007. H1299 p53-null (neo) cells, 39C, ATPlite viability, 24 h. 55,000 tested, 0.97% active. Potency, µM (series often up to 46.1 µM), usual class: cytotoxic; further: nearly all actives have a fitted effect of over 50% in size
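Temperature-shift cytotoxicity format: compound titrations on p53-null or A138V-expressing H1299 cells held 24 hr at 39C, cell ATP then measured, AC50 from Hill model.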
NLuc saturating: Biochemical NLuc saturation counterscreen for small molecule modulators of PMP22 gene expression - Nano-Glo assay; shares compounds with PMP22 txn; Secreted NLuc enzyme (filtered S16 cell medium), Nano-Glo luminescence; Potency, µM (titrated, usually from 57.5 µM), hits mostly inhibitors; AID 1508638, 2021; 690 tested, 4% active
NLuc Km counter: Biochemical coelenterazine-based NLuc counterscreen for small molecule modulators of PMP22 gene expression - Km assay | shares compounds with PMP22 txn | secreted NLuc enzyme, coelenterazine luminescence, Km conditions | Potency, µM (highest dose often 57.5 µM), actives largely listed as inhibitors | 690 tested, 5% active | AID 1508639, 2021
FLuc counter: Biochemical FLuc counterscreen for small molecule modulators of PMP22 gene expression | AID 1508640, 2021 | Potency, µM (series often up to 57.5 µM), actives largely listed as inhibitors | 690 tested, under 10 active | shares compounds with PMP22 txn | purified P. pyralis FLuc, luminescence, 10 min
Target sequence (P08659 whole entry, looked up): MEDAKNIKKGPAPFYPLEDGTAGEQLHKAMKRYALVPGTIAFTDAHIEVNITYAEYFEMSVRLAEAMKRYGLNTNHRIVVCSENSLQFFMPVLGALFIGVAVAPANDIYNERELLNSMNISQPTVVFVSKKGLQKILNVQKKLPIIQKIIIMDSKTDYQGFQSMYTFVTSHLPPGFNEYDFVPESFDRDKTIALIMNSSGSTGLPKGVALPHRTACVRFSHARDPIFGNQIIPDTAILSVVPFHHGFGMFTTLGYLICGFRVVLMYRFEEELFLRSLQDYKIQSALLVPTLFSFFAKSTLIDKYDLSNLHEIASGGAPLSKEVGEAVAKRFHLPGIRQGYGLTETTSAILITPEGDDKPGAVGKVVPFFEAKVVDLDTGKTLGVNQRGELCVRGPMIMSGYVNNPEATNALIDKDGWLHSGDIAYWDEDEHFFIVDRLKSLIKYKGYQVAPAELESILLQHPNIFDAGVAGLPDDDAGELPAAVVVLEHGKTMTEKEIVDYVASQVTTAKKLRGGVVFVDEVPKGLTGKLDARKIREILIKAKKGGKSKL
S16 F2sN tox cnf: Cell viability qHTS assay in S16 Pmp22-F2sN cells - Confirmatory screen | Potency, µM (titrated, usually from 57.5 µM), actives largely listed as cytotoxic | AID 1508641, 2021 | 690 tested, 7% active | S16 Schwann cells viability, CellTiter-Glo ATP luminescence, 24 h | shares compounds with PMP22 txn
PMP22 txn cnf: Cell-based coincidence reporter assay to measure PMP22 gene transcription in S16 Pmp22-F2sN cells - Confirmatory screen. shares compounds with PMP22 txn. S16 Schwann cells Pmp22-F2sN, dual luciferase, 24 h. Potency, µM (titrated, usually from 57.5 µM), actives largely listed as inhibitors. 690 tested, 22% active. AID 1508646, 2021; active means clear falling dose curves in both reporters; inconclusive means both reporters move, but less clearly or upward; inactive means either reporter flat; the % is the FLuc reporter signal
Large screens that a line does not name were inactive (follow-up assays come after a bar, where shown). Only some compounds are listed: those with a hit (about 3.1% of all), similar ones and a draw of the others. Unless noted, the call rests on the fitted dose curve; in most records, active means well fitted curve in the direction sought with a large enough effect; inconclusive means small, poorly fitted or top-dose-only effect, or another doubt; inactive means no such curve, though single readings can be large; an effect the other way counts as inactive or inconclusive.

COCCCn1c(=N)c(C(=O)NC2CCCC2)cc2c(=O)n3cccc(C)c3nc21	PMP22 txn inconclusive | NLuc saturating inactive | NLuc Km counter inactive | FLuc counter inactive | S16 F2sN tox cnf inactive | PMP22 txn cnf inconclusive
O=S(=O)(c1ccc(Br)cc1)c1nnn2c1nc(Nc1cccc(C(F)(F)F)c1)c1sccc12	PMP22 txn inconclusive
CCCC(=O)N(c1ccc2oc(C)c(C(C)=O)c2c1)S(=O)(=O)c1ccc(CC)cc1	S16 viability inconclusive, PMP22 txn 8.4µM | NLuc saturating inactive | NLuc Km counter inactive | FLuc counter inactive | S16 F2sN tox cnf inactive | PMP22 txn cnf inconclusive
COc1ccc(C)cc1Nc1c2c(nc3ccccc13)CCC2	mTORC1 inh inconclusive, PMP22 txn 11µM, p53null 39C tox 16µM | NLuc saturating inconclusive | NLuc Km counter inactive | FLuc counter inactive | S16 F2sN tox cnf inactive | PMP22 txn cnf inconclusive
C=CC1=C(C(=O)O)N2C(=O)[C@@H](NC(=O)C(=NO)c3csc(N)n3)[C@H]2SC1	none (no result: S16 viability, mTORC1 inh, PMP22 txn, p53null 32C tox, p53null 39C tox)
CCOC(=O)c1ccc(NC(=O)c2nn(C)c3c2COc2ccccc2-3)cc1	none
CC1CCN(S(=O)(=O)c2ccc3ncn(CC(=O)Nc4ccccc4C(F)(F)F)c(=O)c3c2)CC1	PMP22 txn inconclusive (no result: p53null 32C tox, p53null 39C tox) | NLuc saturating inactive | NLuc Km counter inactive | FLuc counter inactive | S16 F2sN tox cnf inactive | PMP22 txn cnf inactive
CCCCc1nn2c(=O)cc(COC(=O)c3cccc(NC(=O)c4cccc(C)c4)c3)nc2s1	PMP22 txn inconclusive
CCC(C)n1c(=N)c(C(=O)NC2CCCC2)cc2c(=O)n3ccccc3nc21 (centres undefined)	PMP22 txn 9.5µM | NLuc saturating inactive | NLuc Km counter inactive | FLuc counter inactive | S16 F2sN tox cnf inconclusive | PMP22 txn cnf inactive
CCOCCCn1c(=N)c(C(=O)NC2CCCC2)cc2c(=O)n3cccc(C)c3nc21	PMP22 txn inconclusive | NLuc saturating inactive | NLuc Km counter inactive | FLuc counter inactive | S16 F2sN tox cnf inactive | PMP22 txn cnf inconclusive
Cc1nn(-c2ccccc2)c2sc(C(=O)Nc3ccccc3Br)cc12	none
Cc1cc(Nc2sc(C(=O)c3ccc(F)cc3)c(N)c2C(=O)Nc2ccc(F)cc2)ccc1Cl	S16 viability inconclusive, SKOV3 invasion inconclusive, PMP22 txn 6.3µM | NLuc saturating inactive | NLuc Km counter inconclusive | FLuc counter inactive | S16 F2sN tox cnf inconclusive | PMP22 txn cnf 6.1µM
COc1ccc(-c2noc(CSc3nnc(-c4ccncc4)n3-c3cccc(C)c3)n2)cc1OC	PMP22 txn 10µM, p53null 39C tox inconclusive | NLuc saturating inconclusive | NLuc Km counter inconclusive | FLuc counter inactive | S16 F2sN tox cnf inactive | PMP22 txn cnf inactive
Cn1c(=O)oc2cc(S(=O)(=O)N3CCCC(C(=O)N4CCN(c5ccccc5F)CC4)C3)ccc21 (centres undefined)	PMP22 txn inconclusive
Cc1ccc(CNC(=O)Cn2c(=O)n(-c3cccc(Cl)c3)c(=O)c3sc4ccccc4c32)cc1	PMP22 txn 9.5µM, p53null 32C tox inconclusive | NLuc saturating inactive | NLuc Km counter inactive | FLuc counter inactive | S16 F2sN tox cnf inconclusive | PMP22 txn cnf inconclusive
CCOc1ccc(CCNc2nc3ccccc3n3c(C)nnc23)cc1OCC	PMP22 txn inconclusive | NLuc saturating inconclusive | NLuc Km counter inconclusive | FLuc counter inactive | S16 F2sN tox cnf inactive | PMP22 txn cnf inconclusive
COc1cccc(-n2c(SCC(=O)Nc3c(C)cc(C)cc3C)nc3c([nH]c4ccccc43)c2=O)c1	mTORC1 inh inconclusive, PMP22 txn 12µM | NLuc saturating inactive | NLuc Km counter inactive | FLuc counter inactive | S16 F2sN tox cnf inactive | PMP22 txn cnf inconclusive
CCOc1ccccc1C(=O)Nc1c(C(=O)Nc2ccc(F)cc2)oc2ccccc12	PMP22 txn 4.1µM | NLuc saturating inconclusive | NLuc Km counter inactive | FLuc counter inactive | S16 F2sN tox cnf inactive | PMP22 txn cnf 5.6µM
CC1=C(C(=O)Nc2ccccc2)C(c2ccc(F)cc2)n2nc(SCc3cc(C)ccc3C)nc2N1 (centres undefined)	none
Cc1ccc(Cn2c(C)c3cnn(CC(=O)N4CCN(c5cc(C)ccc5C)CC4)c(=O)c3c2C)cc1	PMP22 txn 12µM | NLuc saturating inactive | NLuc Km counter inactive | FLuc counter inactive | S16 F2sN tox cnf inactive | PMP22 txn cnf inactive
CCOC(=O)c1ccccc1NC(=O)c1nn(C)c2c1COc1ccccc1-2	PMP22 txn 16.8µM | NLuc saturating inactive | NLuc Km counter inactive | FLuc counter inactive | S16 F2sN tox cnf inactive | PMP22 txn cnf 18.3µM
CCOc1ccc(CN2CCc3nc(N4CCN(c5ccccc5OC)CC4)ncc3C2)cc1OC	PMP22 txn 17µM | NLuc saturating inactive | NLuc Km counter inactive | FLuc counter inactive | S16 F2sN tox cnf inactive | PMP22 txn cnf inactive
COc1ccccc1CNC(=O)c1cccc(Nc2nc3ccccc3n3nnnc23)c1	S16 viability inconclusive, PMP22 txn inconclusive
COC(=O)c1c(C)oc2ccc(N(C(=O)c3ccncc3)S(=O)(=O)c3cc(C)c(C)cc3C)cc12	S16 viability inconclusive, mTORC1 inh inconclusive, PMP22 txn inconclusive
